Data published in publication PMC11006913.
Residue numbers refer to the chain shown, from its start.

Columns and labels:
Test in all cases: PBM; 200 nM protein, PBS
Conditions in all cases: dsDNA, one strand shown
NKX2-5 [1] = target: NKX2-5 (Homo sapiens, UniProt P52952 125-210, R139K)
HOXB4 [2] = target: HOXB4 (Homo sapiens, UniProt P17483 148-234)
HOXB4 [3] = target: HOXB4 (Homo sapiens, UniProt P17483 148-234, V174I)
NKX2-5 [4] = target: NKX2-5 (Homo sapiens, UniProt P52952 125-210)
NKX2-4 [5] = target: T1, NKX2-4 (Homo sapiens, UniProt Q9H2Z4 175-261, P217L)
T1 sequence: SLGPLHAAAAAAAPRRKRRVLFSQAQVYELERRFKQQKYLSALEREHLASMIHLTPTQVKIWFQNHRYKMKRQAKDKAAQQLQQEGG

NKX2-4 [6] = target: T2, NKX2-4 (Homo sapiens, UniProt Q9H2Z4 175-261, T231S)
T2 sequence: T1 sequence with L43P, T57S

NKX2-4 [7] = target: T3, NKX2-4 (Homo sapiens, UniProt Q9H2Z4 175-261)
T3 sequence: T1 sequence with L43P

NKX2-4 [8] = target: T4, NKX2-4 (Homo sapiens, UniProt Q9H2Z4 175-261, R246Q)
T4 sequence: T1 sequence with L43P, R72Q

NKX2-6 [9] = target: T5, NKX2-6 (Homo sapiens, UniProt A6NCS4 118-204, R150C)
T5 sequence: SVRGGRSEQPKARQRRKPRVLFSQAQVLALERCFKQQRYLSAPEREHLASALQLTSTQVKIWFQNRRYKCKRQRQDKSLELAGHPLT

NKX2-6 [10] = target: T6, NKX2-6 (Homo sapiens, UniProt A6NCS4 118-204)
T6 sequence: T5 sequence with C33R

NKX2-6 [11] = target: T7, NKX2-6 (Homo sapiens, UniProt A6NCS4 118-204, F151L)
T7 sequence: T5 sequence with C33R, F34L

NKX3-2 [12] = target: NKX3-2 (Homo sapiens, UniProt P78367 192-278, P234S)
HOXB9 = HOXB9 (Homo sapiens, UniProt P17482 171-250, R186Q)
NKX3-2 [13] = target: NKX3-2 (Homo sapiens, UniProt P78367 192-278)
Chain of NKX3-2 (Homo sapiens, UniProt P78367 192-278) (P78367 192-278): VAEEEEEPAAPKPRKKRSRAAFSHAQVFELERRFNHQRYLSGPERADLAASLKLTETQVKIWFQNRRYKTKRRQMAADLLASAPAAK

Chain of NKX2-5 (Homo sapiens, UniProt P52952 125-210) (P52952 125-210): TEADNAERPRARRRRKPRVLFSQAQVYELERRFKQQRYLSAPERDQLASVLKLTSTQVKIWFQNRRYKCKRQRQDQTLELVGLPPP
Chain of NKX2-5 (Homo sapiens, UniProt P52952 125-210, R139K) (P52952 125-210 R139K): as the sequence (P52952 125-210) above, with R15K counted along it
Chain of NKX3-2 (Homo sapiens, UniProt P78367 192-278, P234S) (P78367 192-278 P234S): as the sequence (P78367 192-278) above, with P43S counted along it
Chain of HOXB4 (Homo sapiens, UniProt P17483 148-234, V174I) (P17483 148-234 V174I): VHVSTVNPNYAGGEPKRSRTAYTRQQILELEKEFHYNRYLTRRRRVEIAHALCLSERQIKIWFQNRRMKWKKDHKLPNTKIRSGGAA
Chain of HOXB4 (Homo sapiens, UniProt P17483 148-234) (P17483 148-234): as the sequence (P17483 148-234 V174I) above, with I27V counted along it
Chain of HOXB9 (P17482 171-250 R186Q): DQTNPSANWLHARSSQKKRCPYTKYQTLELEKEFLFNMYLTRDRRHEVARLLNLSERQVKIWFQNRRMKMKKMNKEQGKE

Row | Sequence | binding signal (NKX2-5 [1]) | binding signal (HOXB4 [2]) | binding signal (HOXB4 [3]) | binding signal (NKX2-5 [4]) | binding signal (NKX2-4 [5]) | binding signal (NKX2-4 [6]) | binding signal (NKX2-4 [7]) | binding signal (NKX2-4 [8]) | binding signal (NKX2-6 [9]) | binding signal (NKX2-6 [10]) | binding signal (NKX2-6 [11]) | binding signal (NKX3-2 [12]) | binding signal (HOXB9) | binding signal (NKX3-2 [13])
1 | ACGGCGGC | 9 upbm affinity estimate (log intensity, higher = more binding, comparable within an allelic series) | 7.36 upbm affinity estimate (log intensity, higher = more binding, comparable within an allelic series) | 7.56 upbm affinity estimate (log intensity, higher = more binding, comparable within an allelic series) | 8.98 upbm affinity estimate (log intensity, higher = more binding, comparable within an allelic series) | – | – | – | – | – | – | – | – | – | –
2 | CCAGGCCG | 8.83 upbm affinity estimate (log intensity, higher = more binding, comparable within an allelic series) | – | – | 8.78 upbm affinity estimate (log intensity, higher = more binding, comparable within an allelic series) | 9.57 upbm affinity estimate (log intensity, higher = more binding, comparable within an allelic series) | 9.57 upbm affinity estimate (log intensity, higher = more binding, comparable within an allelic series) | 9.56 upbm affinity estimate (log intensity, higher = more binding, comparable within an allelic series) | 9.57 upbm affinity estimate (log intensity, higher = more binding, comparable within an allelic series) | – | – | – | – | – | –
3 | ACACTTAT | 12.7 upbm affinity estimate (log intensity, higher = more binding, comparable within an allelic series) | – | – | 12.6 upbm affinity estimate (log intensity, higher = more binding, comparable within an allelic series) | 12.6 upbm affinity estimate (log intensity, higher = more binding, comparable within an allelic series) | 12.9 upbm affinity estimate (log intensity, higher = more binding, comparable within an allelic series) | 12.4 upbm affinity estimate (log intensity, higher = more binding, comparable within an allelic series) | 13.1 upbm affinity estimate (log intensity, higher = more binding, comparable within an allelic series) | 11.9 upbm affinity estimate (log intensity, higher = more binding, comparable within an allelic series) | 13.6 upbm affinity estimate (log intensity, higher = more binding, comparable within an allelic series) | 11.1 upbm affinity estimate (log intensity, higher = more binding, comparable within an allelic series) | 12.5 upbm affinity estimate (log intensity, higher = more binding, comparable within an allelic series) | – | –
4 | CTTCCGTC | 8.85 upbm affinity estimate (log intensity, higher = more binding, comparable within an allelic series) | – | – | 8.77 upbm affinity estimate (log intensity, higher = more binding, comparable within an allelic series) | – | – | – | – | – | – | – | – | – | –
5 | CGCCCGAG | 8.73 upbm affinity estimate (log intensity, higher = more binding, comparable within an allelic series) | 7.76 upbm affinity estimate (log intensity, higher = more binding, comparable within an allelic series) | 7.79 upbm affinity estimate (log intensity, higher = more binding, comparable within an allelic series) | 8.76 upbm affinity estimate (log intensity, higher = more binding, comparable within an allelic series) | – | – | – | – | – | – | – | – | 8.29 upbm affinity estimate (log intensity, higher = more binding, comparable within an allelic series) | –
6 | TAAGTGGA | 13.2 upbm affinity estimate (log intensity, higher = more binding, comparable within an allelic series) | – | – | 13.1 upbm affinity estimate (log intensity, higher = more binding, comparable within an allelic series) | 12.8 upbm affinity estimate (log intensity, higher = more binding, comparable within an allelic series) | 13.2 upbm affinity estimate (log intensity, higher = more binding, comparable within an allelic series) | 12.6 upbm affinity estimate (log intensity, higher = more binding, comparable within an allelic series) | 13.3 upbm affinity estimate (log intensity, higher = more binding, comparable within an allelic series) | 12.3 upbm affinity estimate (log intensity, higher = more binding, comparable within an allelic series) | 13.9 upbm affinity estimate (log intensity, higher = more binding, comparable within an allelic series) | 11.3 upbm affinity estimate (log intensity, higher = more binding, comparable within an allelic series) | 13.2 upbm affinity estimate (log intensity, higher = more binding, comparable within an allelic series) | – | 13.3 upbm affinity estimate (log intensity, higher = more binding, comparable within an allelic series)
7 | CACTTTAA | 12.4 upbm affinity estimate (log intensity, higher = more binding, comparable within an allelic series) | – | – | 12.4 upbm affinity estimate (log intensity, higher = more binding, comparable within an allelic series) | 12.5 upbm affinity estimate (log intensity, higher = more binding, comparable within an allelic series) | 12.9 upbm affinity estimate (log intensity, higher = more binding, comparable within an allelic series) | 12.3 upbm affinity estimate (log intensity, higher = more binding, comparable within an allelic series) | 13 upbm affinity estimate (log intensity, higher = more binding, comparable within an allelic series) | 11.7 upbm affinity estimate (log intensity, higher = more binding, comparable within an allelic series) | 13.4 upbm affinity estimate (log intensity, higher = more binding, comparable within an allelic series) | 10.7 upbm affinity estimate (log intensity, higher = more binding, comparable within an allelic series) | 12.5 upbm affinity estimate (log intensity, higher = more binding, comparable within an allelic series) | – | 12.6 upbm affinity estimate (log intensity, higher = more binding, comparable within an allelic series)
8 | CACTTAGA | 12.6 upbm affinity estimate (log intensity, higher = more binding, comparable within an allelic series) | – | – | 12.4 upbm affinity estimate (log intensity, higher = more binding, comparable within an allelic series) | – | – | – | – | 11.7 upbm affinity estimate (log intensity, higher = more binding, comparable within an allelic series) | 13.6 upbm affinity estimate (log intensity, higher = more binding, comparable within an allelic series) | 10.8 upbm affinity estimate (log intensity, higher = more binding, comparable within an allelic series) | 12.6 upbm affinity estimate (log intensity, higher = more binding, comparable within an allelic series) | – | 12.8 upbm affinity estimate (log intensity, higher = more binding, comparable within an allelic series)
9 | CTACTTAA | 12.4 upbm affinity estimate (log intensity, higher = more binding, comparable within an allelic series) | – | – | 12.3 upbm affinity estimate (log intensity, higher = more binding, comparable within an allelic series) | 12.5 upbm affinity estimate (log intensity, higher = more binding, comparable within an allelic series) | 12.9 upbm affinity estimate (log intensity, higher = more binding, comparable within an allelic series) | 12.4 upbm affinity estimate (log intensity, higher = more binding, comparable within an allelic series) | 13 upbm affinity estimate (log intensity, higher = more binding, comparable within an allelic series) | 11.5 upbm affinity estimate (log intensity, higher = more binding, comparable within an allelic series) | 13.6 upbm affinity estimate (log intensity, higher = more binding, comparable within an allelic series) | 10.6 upbm affinity estimate (log intensity, higher = more binding, comparable within an allelic series) | – | – | –
